In ChEMBL document CHEMBL3988442, “University of Dundee, Small-Polar-MMV Screening Library” (2021):
Hit rate of the full screen: of about 48,000 compounds, about 13,000 (27%) showed an effect of 50% or more. The list shows a part of the results.

tested on: Wolbachia pipientis; test: Anti-Wolbachia Cell-Based Screen; format: functional; design: scale not given: in the data most compounds retested in dose-response had high values; details: 5 µM

Row | Compound | Percent Effect
1 | Cc1ccccc1C(=O)NCC(O)c1ccc(F)c(F)c1 (stereo not given) | -57.78%
2 | Cc1oncc1C(=O)N[C@@H]1CN(Cc2ccoc2)C[C@@H]2CCCO[C@@H]21.O=C(O)C(F)(F)F | 105.5%
3 | CCCc1cc(C(=O)NC(COC)c2ccnn2C)no1 (stereo not given) | 98.08%
4 | Cc1cc(CN(C)C(=O)c2cc3c([nH]c2=O)CCCC3=O)no1 | -8.225%
5 | CSCC(C)(O)CNC(=O)Nc1ccc(C)cc1Br (stereo not given) | 7.748%
6 | Cc1nn(C)c(Cl)c1C1CCCN1C(=O)c1ccncc1 (stereo not given) | 76.23%
7 | COC1CCN(C(=O)c2nn(-c3ccc(C(C)C)cc3)cc2O)CC1 | 2.392%
8 | Cc1cc(C)cc(C2(C(=O)N3CCCC(n4cncn4)C3)CC2)c1 (stereo not given) | 4.808%
9 | COC(=O)c1cccc(S(=O)(=O)Nc2ccc(Cl)c(C(N)=O)c2)c1 | -9.655%
10 | C=C(C)COc1ccc(C(=O)NCCn2c(C)cc(C)nc2=O)cc1 | 3.763%
11 | O=C(N1CCC(O)(C(F)(F)F)C1)C1(c2cccc(Cl)c2)CC1 (stereo not given) | -4.685%
12 | Cn1c(C2CCCN2C(=O)CN2CSCC2=O)nc2ccccc21 (stereo not given) | -5.788%
13 | COc1ccc(CN(C)C(=O)CCc2c(C)nc(C)[nH]c2=O)cc1OC | 10.21%
14 | CCn1cnnc1CNC(=O)N1CCN(c2ccc(OC)cc2)CC1 | 88.94%
15 | O=C(NC1CCCCC1)c1ccc(Oc2ccc3nncn3n2)cc1 | 113.3%
16 | Cc1cc2cc(C(=O)N3CCN(CCO)[C@@H]4CS(=O)(=O)C[C@@H]43)ccc2o1 | -0.6581%
17 | COc1c(C2CCCN2C(=O)CCNc2ncccn2)c(C)nn1C (stereo not given) | 119.8%
18 | Cc1c(NC(=O)CN2CCC(Oc3cnccn3)CC2)cnn1C | 146%

Row | Compound | Percent Effect
19 | CCS(=O)(=O)N1Cc2ncn(CC3CC3)c2C(COCC2CC2)C1.O=C(O)C(F)(F)F (stereo not given) | 98%
20 | CCN(C)C(=O)c1ccc(N(C)Cc2cc(-c3cccnc3)no2)nc1 | 3.484%
21 | COc1ccc(CN(C)[C@@H]2COC[C@H]2c2ccc(F)cc2)cc1.O=C(O)CC(O)(CC(=O)O)C(=O)O | 117.4%
22 | Cc1ccc(CN2CCC3(CC2)C(=O)N(CCO)CCN3C)o1.O=C(O)C(F)(F)F.O=C(O)C(F)(F)F | 5.189%
23 | COc1cccc(CN(C)C(=O)CN2CCN(CCO)CC2)c1 | -4.711%
24 | CS(=O)(=O)N1CCCCCC1c1cc(-c2ccc(F)cc2)no1 (stereo not given) | 132.6%
25 | CCS(=O)(=O)N1CCC(c2nnc(Cn3cccn3)n2C2CC2)CC1 | -1.644%
26 | Cc1cccc(NC(=O)N2CCCn3cnc(CN4CCCC4)c3C2)c1.O=C(O)C(F)(F)F | -10.04%
27 | CCOc1ccc(C(=O)N2CCCC2c2cnn(C)c2)cn1 (stereo not given) | 110.2%
28 | Cc1nn(C(C)C)c(C)c1NC(=O)c1cccnc1 | 6.145%
29 | N#CCCN(Cc1cccnc1)C(=O)c1ccc(-n2cnnn2)cc1 | 12.89%
30 | O=C(CN1CCN(c2ncccn2)[C@@H]2CS(=O)(=O)C[C@@H]21)N1CCCCC1 | -9.163%
31 | CCc1nc(CC)n(CC(=O)N(C)CC(F)(F)F)n1 | 0.1098%
32 | COc1cccc2c1CCN(C(=O)NCCc1nccn1C)C2 | 2.215%
33 | CC(C)c1nn(C)c(Cl)c1CNCC(O)c1cccc(F)c1.Cl (stereo not given) | 10.68%
34 | COc1cccc(COC(C)C(=O)NC2CCN(CC(N)=O)CC2)c1 (stereo not given) | -5.378%
35 | COc1ncccc1C1CC(=O)NCc2nc3ccccn3c21 (stereo not given) | -11.47%
